Measurements: PubChem BioAssay AID489018 (Southern Research Specialized Biocontainment Screening …, 2010)
Out of some 2,300 compounds screened, about 350 (15%) were called active. Not all results are given here. Results with a measured potency or affinity are listed apart. Values without a mark were called inactive. How the calls were made is not given here.

Assay: HepG2 cell cytotoxicity, dose response, cytotoxicity control for non-replicating M. tuberculosis project (AID 489018);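 further: HepG2 human liver cells; 100% = vehicle-treated cells and 0% = background signal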
Details: series mostly up to 20 µM; viability: at the top concentration

Structure (SMILES)	viability
O=C(c1ccc(-c2ccc([N+](=O)[O-])cc2)o1)N1CCCCCCC1	92.1%
FC(F)(F)c1nnc2ccc(Cl)nn12	77.7%
Cc1cc(N/N=C/c2ccccc2O)c2ccccc2n1	100% [at 5 µM]
COc1ccc(/C=N/Nc2cc(C)nc(-n3nc(C)cc3C)n2)cc1	99.2% [at 5 µM]
COc1ccc2nc(/N=C(\N)NC(=O)C(C)(C)C)nc(C)c2c1	89%
COc1cc(/C=N/Nc2cccc3cccnc23)cc(OC)c1O	115%
COc1ccc(Nc2ccccc2N)cc1	92.6%
Cc1nnc(N/N=C/c2ccc(Br)cc2)n1N	100%
O=C(c1ccccc1)c1nc[nH]c1C(=O)Nc1ccccc1	85.1%
COC(=O)C(O)(c1ccc(NC(=S)NC(=O)c2ccccc2)cc1)C(F)(F)F (stereo not drawn)	105%
O=C(N=Nc1c(O)[nH]c2ccc(Br)cc12)c1ccccc1-n1cccc1	78.4%
O=C(Oc1ccccc1)c1ccc(NC(=O)c2ccco2)cc1	109%
O=C1NC(=O)C(=Cc2ccc(Oc3ccc([N+](=O)[O-])cc3)cc2)C(=O)N1	111%
c1ccc2sc(SCc3ccc(-c4nnco4)cc3)nc2c1	77%
CCCCNC(=O)Nc1nnc(-c2ccc(Cl)cc2)o1	104%
CC(NC(=O)c1cc([N+](=O)[O-])cc([N+](=O)[O-])c1)c1ccc(-n2ccnc2)cc1 (stereo not drawn)	96.5%
Cc1cccc(OCCN2CSC(=S)N(C)C2)c1	105%
COC(=O)C1CC(=O)N(c2ccc(OCc3ccccc3Cl)cc2)C1 (stereo not drawn)	94.5%
COc1cc(CNC2CCCC2)cc(Cl)c1OCc1ccc(F)cc1	93.5% [at 5 µM]
Clc1ccc(OCCCNCc2ccccc2)c2ccccc12	80%
Clc1ccc(Cl)c(OCCCCNCc2ccccc2)c1	94.7%
Clc1cccc(CNCCNCc2cccc(Cl)c2)c1	100%
COc1cc(CNCCc2ccccc2)cc(Br)c1OCC(=O)Nc1ccccc1C	85.8%
N#C/C(N=Nc1ccccc1O)=N\Nc1ccccc1O	93% [at 5 µM]

Structure (SMILES)	viability
O=C(OCC#CCSc1nc2ccccc2o1)c1ccco1	90.8%
O=C(CCNc1ccc(Cl)cc1)c1cccs1	109%
O=C(N/N=C/c1ccccn1)c1cccc(S(=O)(=O)Nc2ccccc2Cl)c1	90%
CC(=O)Nc1nc2ccccc2n1CCOc1ccccc1Cl	71.9%
COc1cccc2cc(-c3nc4ccccc4o3)c(=O)oc12	108%
NC(=O)c1ccc(N=Cc2ccc([N+](=O)[O-])s2)cc1	108% [at 5 µM]
CCC(C)(C)c1ccc(OCC(=O)Nc2ccncc2)cc1	105% [at 5 µM]
Cc1nnc(N/N=C/c2ccc(-c3ccc(Br)cc3)o2)n1N	98.3%
O=C(Nc1nnc(-c2ccc(Cl)cc2)o1)c1nc2ccccc2s1	101%
Cc1ccc2nc(CCc3nc4ccc(C)cc4[nH]3)[nH]c2c1	99.9%
O=C(CCNc1ccc(Cl)c(C(F)(F)F)c1)c1ccco1	97.3% [at 5 µM]
CN(C)CCNc1c2c(c(C#N)c3nc4ccccc4n13)CCCC2	99.8%
COc1cccc(-c2cc3nc4c(c(NCC(C)(C)CN(C)C)n3n2)CCCC4)c1	87.6%
CSc1ccc(CNc2ncc(-c3cccc([N+](=O)[O-])c3)n2C)cc1	100%
CCCCCCCC(=O)N/N=C(/C)c1c(O)cc(C)oc1=O	107% [at 5 µM]
CCCCCCCC(=O)NNC(=O)c1ccc(F)cc1	97.3% [at 5 µM]
O=C(OCc1c(Cl)cccc1Cl)c1ccccn1	103%
COC(=O)COc1cccc(NC(=O)COc2ccccc2)c1	98.3% [at 5 µM]
O=C(N/N=C/C(Br)=C/c1ccccc1)c1cnccn1	95.7%
O=C(N/N=C/C(Br)=C/c1ccccc1)c1ccncc1	99.2%
COc1ccc(NC(=O)CCCN2C(=O)/C(=C\c3ccco3)SC2=S)cc1	97.5%
O=c1[nH]c(=O)n(Cc2ccccc2Cl)c(O)c1/C=C1/C=CC=N1	96.3%
c1ccc(Nc2nc(Nc3ccccc3)nc(N3CCNCC3)n2)cc1	72.8%
COc1ccc(CCOC(=O)c2ccc(N)c([N+](=O)[O-])c2)cc1	92.9%

Structure (SMILES)	viability
Cc1ccccc1NC(=O)c1nc[nH]c1C(=O)NCc1ccccc1	89.2%
O=C(COC(=O)CCc1c[nH]c2ccccc12)Nc1cc([N+](=O)[O-])ccc1Cl	97.9%
C[C@H](NC(=O)c1[nH]cnc1C(=O)Nc1ccccc1)C(=O)OC(C)(C)C	108% [at 5 µM]
O=c1c2c(nc3c(-c4ccccc4)c[nH]n13)CCCC2	79.2%
Cc1ccc(-c2noc(CCCC(=O)Nc3cccnc3)n2)cc1	102% [at 5 µM]
CCCCNC(=O)COC(=O)c1cc(F)c(F)cc1Cl	97.4%
O=C(CCNc1ccc(F)cc1)c1ccco1	104% [at 5 µM]
O=C(/C=C/Nc1ccccc1O)c1ccco1	93.7%
COc1ccc(C(=O)COC(=O)c2ccccc2O)c(OC)c1	97.4%
CCCS(=O)(=O)c1nnnn1-c1cccc(OC)c1	99.5% [at 5 µM]
CCOC(=O)Cn1cc(C#N)c2cccc(CC)c21	95.7%
CCn1c(NC(=O)c2ccccc2)nc2ccccc21	81.6%
CCOC(=O)C(C)Oc1ccc(OCc2ccccc2)cc1 (stereo not drawn)	90.2%
CCOC(=O)COc1ccc2c(c1)c(C(C)=O)c(C)n2Cc1ccccc1	102%
CC(C)(C)NC(=O)c1ccc(NC(=O)c2ccccc2-c2ccccc2C(=O)O)cc1	106%
CSc1ccc(N=Nc2c(C)[nH]n(C)c2=O)cc1	82.9%
Nc1nc2ccccc2n1CCOc1ccccc1Cl	77.5%
C/C(=N\NC(=O)c1ccccc1)c1nc2ccccc2n1C	99.8% [at 5 µM]
C/C(=N\NC(=O)c1ccc([N+](=O)[O-])c(C)c1)c1ccccc1Cl	93.5%
Cc1ccc(N2NC(=O)/C(=C/C=C/c3ccco3)C2=O)cc1C	93%
c1ccc(CSc2ccc(-c3ccccn3)nn2)cc1	78.7%
COC(=O)/C(=C1/Oc2cc(C)oc(=O)c2S1)C(F)(F)F	110% [at 5 µM]
O=C(Nc1ccc(Cc2ccncc2)cc1)c1ccc([N+](=O)[O-])o1	92.2% [at 5 µM]
O=C(Nc1ccccc1N1CCN(C(=O)c2ccc(Cl)cc2)CC1)c1ccc([N+](=O)[O-])o1	77%

Structure (SMILES)	viability
O=C(Nc1nc2c(Cl)cccc2s1)c1ccc([N+](=O)[O-])o1	90.5%
O=C(Nc1ccc(S(=O)(=O)N2CCOCC2)cc1)c1ccc([N+](=O)[O-])o1	113% [at 5 µM]
Cc1ccc(-n2nnnc2CNC(=O)c2ccc([N+](=O)[O-])o2)cc1C	78.6%
O=C(Nc1cccc(Cl)c1N1CCCC1)c1ccc([N+](=O)[O-])o1	84.4%
O=C(Nc1cccc(S(=O)(=O)N2CCCCC2)c1)c1ccc([N+](=O)[O-])o1	71.3% [at 5 µM]
Cc1ccc(C)c(-c2nnc(NC(=O)c3ccc([N+](=O)[O-])o3)o2)c1	91% [at 5 µM]
CCNC(=O)COC(=O)c1ccc(-c2nc3ccccc3s2)s1	95.6%
O=C(CCN1CCN(C/C=C/c2ccccc2)CC1)Nc1ccc(Cl)cc1	74.9%
O=C(COc1ccc(F)cc1)N/N=C/c1cccc2cccnc12	111%
CCCn1nnnc1NC(=O)c1ccc2ccccc2c1	93.8%
COCCn1c(C)cc(C(=O)COC(=O)c2ccc([N+](=O)[O-])o2)c1C	103%
CC(=O)Oc1c(-c2ccc(Br)o2)oc2ccccc2c1=O	96.1%
C=CCn1c(O)c(C2=c3ccccc3=NC2=O)c2ccccc21	109% [at 5 µM]
O=C1c2cc([N+](=O)[O-])cc3cc([N+](=O)[O-])cc(c23)C(=O)N1c1ccccn1	95.9% [at 5 µM]
CCCCNC(=O)COC(=O)c1cc(Br)ccc1Cl	101%
Cc1ccc(CNC(=O)c2ccc([N+](=O)[O-])o2)cc1	86.4%
O=C(Nc1nc(-c2ccccn2)cs1)c1ccc([N+](=O)[O-])o1	110% [at 5 µM]
O=C(Nc1ccccn1)c1ccc([N+](=O)[O-])o1	110%
O=C(Nc1nccs1)c1ccc(-c2ccc(Cl)cc2)o1	91.2%
O=C(Nc1ncccn1)c1ccc([N+](=O)[O-])o1	91%
O=C(Nc1cccnc1)c1ccc(-c2ccc(Cl)cc2)o1	101%
CCOC(=O)c1cc(-c2csc(COc3ccc(Cl)cc3)n2)on1	96.1%
Cc1cccc(NC(=O)COC(=O)CCc2c[nH]c3ccccc23)c1C	109%
CC(OC(=O)c1ccc2c(=O)n3c(nc2c1)CCCCC3)C(=O)Nc1ccc(Cl)cn1 (stereo not drawn)	97.6%

Structure (SMILES)	viability
C=CCn1c(NC(=O)c2ccccc2)nc2ccccc21	102% [at 5 µM]
C/C(=N/NC(=O)c1ccncc1)C1=C(O)CC(C)(C)CC1=O	106% [at 5 µM]
C=Cc1cccc(NC(=O)COc2ccccc2)c1	95.6%
Cc1ccc(NCCC(=O)c2cccs2)cc1Cl	108%
CCOC(=O)COc1ccc2c(c1)c(C(=O)OCC)c(C)n2CC	102%
NC(N)=Nc1nc(-c2ccccc2)c2ccccc2n1	102% [at 5 µM]
Cc1cc(C)c2nc(/N=C(\N)NC(=O)Nc3ccccc3)nc(C)c2c1	95.2%
CCC(CC)c1nnc(NC(=O)c2ccc3ccccc3n2)s1	80.1%
Cc1ccc(NC(=O)CO/N=C/c2ccccc2C)c(C)c1	92.9%
CC(=O)CCC1CC(c2ccc(Cl)cc2)=NO1 (stereo not drawn)	100%
CCCCCCNC(=O)c1ccc(Br)o1	102%
COc1cccc2cc(C(=O)NCc3ccc(F)cc3)c(=N)oc12	119%
O=[N+]([O-])c1cncc([N+](=O)[O-])c1Nc1ccccc1Cl	97.8% [at 5 µM]
Cc1cc(Br)ccc1OCC(=O)NNC(=O)c1cnccn1	111% [at 5 µM]
Cc1ccc(C(=O)C=CNNC(=O)c2ccccc2)cc1	98.9%
Cc1nc(C(=O)Nc2ccccc2)sc1C(=O)Nc1ccccc1	91%
CNC(=O)c1[nH]cnc1C(=O)Nc1ccc(Cl)cc1	98.1%
O=C(CN1CCOCC1)N/N=C/c1ccc(-c2ccc(Br)cc2)o1	96.8%
CCOCC(=O)Nc1ccc(C)c(Cl)c1	99.3%
O=C(Nc1ccccc1)c1ccc(Br)o1	110% [at 5 µM]
CCC(C)(C)NC(=O)c1ccc(Br)o1	110%
O=C(O)CCCCCN1C(=O)/C(=C\c2ccncc2)SC1=S	90.8%
